# Compound activity as filed in PubChem BioAssay.
# Rows were chosen to be rich in hits. Some 5.9% of all compounds tested hit in one or more screens of this group.
# GALK inh: qHTS Assay for Inhibitors of Human Galactokinase (GALK). P51570. Purified GALK, Kinase-Glo residual ATP luminescence. Potency, µM (top dose mostly 57.5 µM), without a hit: at the top dose activity change, negative = inhibition, actives largely listed as inhibitors. hit rate 0.007% among 270,000; further: potency means the concentration at half of the fitted maximal effect
# Target sequence (P51570 whole entry, looked up): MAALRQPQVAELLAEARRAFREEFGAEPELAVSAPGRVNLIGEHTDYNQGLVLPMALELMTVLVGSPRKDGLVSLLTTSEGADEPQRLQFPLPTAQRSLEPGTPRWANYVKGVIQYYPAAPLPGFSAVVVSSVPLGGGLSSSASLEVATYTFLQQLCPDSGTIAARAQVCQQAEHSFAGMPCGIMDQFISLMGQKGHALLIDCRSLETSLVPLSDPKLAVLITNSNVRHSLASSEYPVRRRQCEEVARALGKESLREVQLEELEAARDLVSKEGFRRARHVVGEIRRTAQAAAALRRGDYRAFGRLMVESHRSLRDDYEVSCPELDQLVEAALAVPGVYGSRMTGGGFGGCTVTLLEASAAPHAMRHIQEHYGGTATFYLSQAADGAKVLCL
#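 Kinase-Glo Plus luminescence measured ATP left after a 1 h room-temperature reaction. The reaction used 5 nM GALK, 100 uM galactose and 35 uM ATP at pH 8.0 (20 mM HEPES, 5 mM MgCl2, 60 mM NaCl, 1 mM DTT, 0.01% BSA).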
# rTrxR1 inhibitor: qHTS Assay for Inhibitors of Mammalian Selenoprotein Thioredoxin Reductase 1 (TrxR1): qHTS; Thioredoxin reductase 1, cytoplasmic (Rattus norvegicus), O89049; recombinant rTrxR1, NADPH fluorescence consumption, selenite substrate; Potency, µM (series often up to 114 µM), for the others: at the top dose activity change, negative = inhibition, most hits filed as inhibitors; hit rate 1% among 390,000; further: potency means the concentration at half of the fitted maximal effect; nearly all actives have a fitted effect of over 65% in size
#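 Rat TrxR1 (90 nM in the dispensed reagent) was pre-reduced with 400 uM NADPH for 5 min at room temperature, then incubated with compound for 15 min. After 400 uM selenite was added, NADPH fluorescence (Ex 340/Em 450 nm) was followed for 8 min.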
# FBPA coupling cs: qHTS Assay for Inhibitors of Fructose-1,6-bisphosphate Aldolase from Giardia Lamblia: Coupling assay counterscreen | coupling enzyme system counterscreen, AmpLite Red fluorescence | activity change, negative = inhibition, % at 58.2 µM, hits read low | hit rate 0.67% among 290,000; in the data active means activity change below about -30%
#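 Coupling enzymes only (glyceraldehyde-3-phosphate) + compound, at 57.5 uM final, 10 min RT; add substrate/coupling/AmpLite Red mix, 20 min RT; fluorescence ex 525/em 598 nm. Actives flag coupling-system interference.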
# VP16 counter: VP16 counterscreen qHTS for inhibitors of ROR gamma transcriptional activity. Drosophila S2 Gal4-VP16 UAS-luciferase, luminescence, 20 h. Potency, µM (titrated, usually from 53.6 µM), for the others: at the highest dose activity, negative = inhibition, usual class: inhibitors. AID 2546, 2010. hit rate 3.5% among 310,000;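 further: Gal4-VP16 expression switched on by copper sulfate through the metallothionein promoter; potency means the concentration at half of the fitted maximal effect; nearly all actives have a fitted effect of over 50% in size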
# TrxR1 substrate: qHTS Assay for Substrates of Mammalian Selenoprotein Thioredoxin Reductase 1 (TrxR1): qHTS | Thioredoxin reductase 1, cytoplasmic (Rattus norvegicus), O89049 | purified TrxR1 substrate turnover, NADPH consumption readout | Potency, µM (titrated, usually from 114 µM), for the others: at the highest dose activity change, negative = substrate turnover | hit rate 0.01% among 390,000; further: potency means the concentration at half of the fitted maximal effect; nearly all actives have a fitted effect of over 50% in size
#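 Rat TrxR1, dispensed at 90 nM, was prereduced with 400 uM NADPH (final) for 5 min at ~22 deg C, then incubated with compound 15 min before 400 uM selenite. A first-read NADPH fluorescence drop versus no-compound background flagged substrates.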
# RORg inh: qHTS for inhibitors of ROR gamma transcriptional activity | Drosophila S2 Gal4-RORgamma UAS-luciferase reporter, 20 h | Potency, µM (series often up to 53.6 µM), inactives show at the top dose activity change, negative = inhibition, hits mostly inhibitors | Nuclear receptor ROR-gamma (Mus musculus), P51450 | hit rate 5.4% among 310,000; further: potency means the concentration at half of the fitted maximal effect; nearly all actives have a fitted effect of over 60% in size
#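 Luminescence from a UAS-regulated Photinus luciferase reporter in stably transfected Drosophila Schneider cells is measured; decreased signal marks ROR gamma inhibition. Fusion expression is induced by 700 uM copper sulfate for 20 hr.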
# Numbers without * were called inactive; ? = inconclusive; / = no result given; [ ] = remark or other dose. Unless noted, the call rests on the fitted dose curve; in most records, active means well fitted curve in the direction sought with a large enough effect; inconclusive means small, poorly fitted or top-dose-only effect, or another doubt; inactive means no such curve, though single readings can be large; an effect the other way counts as inactive or inconclusive. On the % scale 0 is the no-effect control and ±100 the full control effect.
SMILES,GALK inh,rTrxR1 inhibitor,FBPA coupling cs,VP16 counter,TrxR1 substrate,RORg inh
Cc1ccc(-c2c3c(=O)n(C)c(=O)n(C)c3cn2N2CCOCC2)cc1,1.7%,1.2%,5.4,4.5%,-1.7%,13.3%
Cc1ccccc1OCc1nnc(SCC(=O)O)n1-c1cccc(Cl)c1,-0.6%,7.3%,12.3,-0.5%,-1.0%,10.2%
c1ccc(-c2cn(-c3ccccc3)c3ncnc(NCCCN4CCOCC4)c23)cc1,-1.2%,16.6%[57.1 µM],1.1,-2.0%,-0.4%[57.1 µM],-16.7%
COc1cc(-c2nc(-c3ccc4c(c3)-c3ccccc3S4(=O)=O)c(-c3ccccc3)[nH]2)cc(OC)c1O,0.8%,-0.8%,-0.9,4.47µM*,-2.8%,?
Cc1cccc2sc(NC(=O)CN3C(=O)c4ccccc4C3=O)nc12,1.5%,-7.8%,0.6,?,-8.9%,-29.7%
C/C(=N\NC(=S)Nc1ccc(C)c(C)c1)c1ccc(N2CCOCC2)cc1,-2.0%,21.2%,-0.1,?,3.6%,14.1µM*
Fc1ccccc1Nc1nc2c(s1)CCc1ccccc1-2,1.1%,/,-69.5*,?,/,20.2%
COc1cc(NCCCCCCCN)c2ncccc2c1,1.1%,-23.4%,-36.7*,?,-16.2%,1.58µM*
COC(=O)Cc1ccc(NC(=S)NCc2ccc(OC)cc2)cc1,4.9%,5.2%[57.1 µM],1.1,0.6%,-0.6%[57.1 µM],?
CCN(CC)Cc1c(NC(=O)c2ccccc2)sc(C)c1C,-0.9%,7.08µM*,-2.9,?,3.3%,28.2%
CCC(C)NC(=S)Nc1ccccc1OC (configuration not stated),1.2%,-4.4%,3.7,-1.2%,-13.0%,4.8%
CCC(=O)Nc1nc2ccccc2n1Cc1ccccc1,-0.1%,9.3%,0.8,2.24µM*,4.7%,0.708µM*
Cc1cccc(-n2ccnc2CN2CCC(CO)(Cc3ccccc3)CC2)c1,0.5%,9.7%,0.1,-4.4%,6.2%,15.8µM*
C=CCn1c(C(O)c2ccccc2)nc2ccccc21 (configuration not stated),5.1%,12.8%[57.1 µM],0.8,6.1%,-10.8%,0.6%
Cc1ccc(OCC(=O)N/N=C\c2cn(C)c3ccccc23)c([N+](=O)[O-])c1,0.0%,-17.6%,-0.1,?,-13.1%,11.2µM*
O=C1CC(NNC(=O)c2cccc(F)c2)C(=O)N1 (configuration not stated),0.3%,20.4%,4.5,23.2%,1.9%,24.6%
Cc1cc(C)c2[nH]c(O)c(N=Nc3ccc(C(=O)O)cc3)c2c1,6.2%,16.2%,-0.2,-15.3%,-2.6%,36.8%
CCNC(=S)N(CCc1c(C)[nH]c2ccc(C)cc12)Cc1cccs1,-1.8%,9.8%[57.1 µM],-1.9,?,0.9%[57.1 µM],7.08µM*
Cc1ccc(NC(=O)C(=Cc2ccc(C(=O)O)cc2)C(=O)Nc2ccc(C)cc2C)c(C)c1,-4.9%,-31.1%,-0.1,?,-4.9%,15.8µM*
CC1(C)CC(=O)C(C(c2cc([N+](=O)[O-])ccc2Cl)C2C(=O)CC(C)(C)CC2=O)C(=O)C1,/,?,/,/,7.5%,/
C=CCC(C)(NCc1ccccc1)c1ccc(C)cc1 (configuration not stated),0.2%,-22.6%,3.1,-7.9%,-11.7%,-0.1%[10 µM]
COc1ccc2[nH]cc(CCNC(=O)Nc3ccccc3)c2c1,-1.4%,26.4%,0.3,-11.8%,3.8%,5.4%
COc1cccc(C(=O)NCC(=O)OCC(=O)C(C)(C)C)c1,-0.1%,9.0%,-0.2,-3.5%,-0.2%,2.51µM*
Cc1nn(Cc2n[nH]c(=S)n2Cc2ccccc2)c(C)c1Cl,-1.9%,?,1.9,20µM*,-8.4%,5.62µM*
CCNC(=S)NCc1ccc(F)cc1,6.6%,-20.6%,0.7,-5.3%,-12.1%,-23.1%
SMILES,GALK inh,rTrxR1 inhibitor,FBPA coupling cs,VP16 counter,TrxR1 substrate,RORg inh
C=CCn1c(C(C)C)nc2ccccc21,0.4%,23.7%,-0.2,-5.0%[10 µM],1.3%,11.2µM*
COCCn1c(=S)[nH]c2sc3c(c2c1=O)CCC(C)C3 (configuration not stated),-1.2%,?,3.5,1.26µM*,-3.5%,1.12µM*
O=C(COC(=O)CC1CC2CCC1C2)Nc1cccc(S(=O)(=O)NC2=NCCCCC2)c1 (configuration not stated),-0.4%,4.9%[57.1 µM],2.4,-26.0%,-3.8%[57.1 µM],2.7%
Cc1ccc(-c2nc3ccc(Cl)cc3c(=O)n2O)cc1,0.4%,9.8%,-4.3,11.2µM*,0.2%,?
CC(C)NC(=S)N/N=C/c1cc(Br)ccc1O,2.3%,-18.1%,1.2,4.47µM*,-9.3%,5.01µM*
Cc1cc(CNC(=O)Cc2ccccc2)c2ccccc2n1,0.2%,-0.8%[57.1 µM],-0.5,?,-11.3%,38.8%
COc1ccc(C(=O)CSc2nc(C)cc(C)c2C(=O)Nc2ccccc2C)cc1,/,2.1%,/,/,-3.7%,/
CCN(CC)CCCOC(=O)C(c1ccccc1)c1ccccc1,0.8%,-2.9%,1.3,-1.8%,-2.8%,0.7%
c1ccc(-n2nnnc2-c2cccc3ccccc23)cc1,/,4.5%,/,/,-4.1%,/
CC(C)[C@H](NS(=O)(=O)c1ccccc1)C(=O)OCC(=O)NCc1ccc2c(c1)OCO2,/,27.6%[57.1 µM],/,/,12.9%[57.1 µM],/
CC1CC(C)(C)NC(=S)N1CCCC(=O)NCCc1ccc(Cl)cc1 (configuration not stated),1.3%,13.8%[57.1 µM],-1.2,?,1.4%[57.1 µM],12.6µM*
O=C1NC(=Nc2ccccc2)S/C1=C\C=C\c1ccco1,0.5%,79.4µM*,3.3,-20.5%,-11.4%,18.7%
COC(=O)c1ccc(COc2ccc(/C=N/NC(N)=S)cc2)o1,1.1%,-7.5%,1.7,?,-0.8%,11.2µM*
COc1cc(/C=C2\N=C(C)OC2=O)cc(Cl)c1OC(C)=O,-1.9%,39.8µM*,-0.2,-2.3%,-4.7%,5.4%
CC12CCC(=O)N1C(C(=O)Nc1nc3c(F)cc(F)cc3s1)CS2 (configuration not stated),-7.6%,-34.2%,/,3.55µM*,-10.9%,-30.6%
